# Data published in PubChem BioAssay (NCATS).
# Several values for one entry are separate records, joined by “and”; a condition that tells them apart may be missing. Identical values can stand only once. Inconclusive results are not listed. A structure can be active in one record and inactive in another. Activity calls are given as the source filed them. Calls follow the shape of the dose curve; as a rule, active = well fitted cell-killing curve with a large enough effect; inconclusive = small, poorly fitted or top-dose-only effect, or effect the other way; inactive = no such curve, though single readings can be large or run the other way.
# Assay: Viability qHTS for spleen associated tyrosine kinase inhibitor (SYKi) drug resistant MV4-11 cells (AID 1963824); also: nearly all actives have a fitted effect of over 35% in size
# Conditions: SYKi-resistant MV4-11 viability, CellTiter-Glo, 72 h; series mostly up to 45 µM; viability, % of control: at the top concentration
# Excerpt: Department of Medicine, Hematology/Oncology
# University Hospital Frankfurt, Germany.
# Trials have shown promising clinical activity of the selective SYK inhibitor entospletinib in patients with high expressing HOXA9/MEIS1 acute leukemias. As the development of resistance mechanisms is a common problem in the use of targeted drugs, we performed a chemical library screen to identify drug sensitivities in SYK inhibitor resistant AML cells. […] Glucocorticoids are potent immunosuppressants which work in part by inhibiting the transcription of cytokine genes.
# Described herein is a viability screen to look for activity in the SYK inhibitor drug resistant cell line against four NCATS compound libraries (MIPE 5.0, NPC, NPACT, and Kinase) totaling 11372 compounds. Active hits were reacquired for confirmation and further secondary assay testing.
# SEQUENCE No. (e.g., 1, 2, 3, etc.); […] (e.g., Cells, Incubation, Reagent, etc.); VALUE; DESCRIPTION.
# 1; Media; 2uL; white, solid-bottom Corning assay plate.
# 2; Compounds; 23nL; Echo acoustic dispenser.
# 3; Cell; 5uL; 500 cells per well.
# 4: Incubation; 72hr; 37 C, 5% CO2, 95% humidity.
# 5; Reagent; 3uL; CellTiter-Glo reagent (Promega).
# 6; Incubation; 10min; room temperature.
# 7; Detection; Luminescence; ViewLux plate reader (PerkinElmer).
# NOTES (numbers refer to Sequence numbers above
# 1. Quantitative high-throughput screening (qHTS) of small molecule compounds was conducted on drug resistant SYKi MV4-11 cell line.
# 2. Twenty-three nanoliter of small molecule compounds were added to each assay plates using the Echo acoustic dispenser (Beckman Coulter).
# 3. Cells were seeded into the assay plates at a final density of 500 cells in 5uL of media per well using the Multidrop Combi dispenser.
# 4. Plates were covered with stainless steel gasketed lids and incubated for 72 hours at standard cell culture conditions.
# 5. Viability was assessed by adding 3uL of CellTiter-Glo detection reagent (Promega).
# 6. Plates were covered with gasket lids and incubated for 10 minutes at room temperature.
# 7. Luminescence was measured on a ViewLux plate reader (PerkinElmer).
# Potency is read from the fitted curve at half-maximal effect.
SMILES,"viability, % of control",Potency
CC1=CC(=O)CC(C)(C)C1CCC(C)OC1OC(COC(=O)c2cc(O)c(O)c(O)c2)C(O)C(O)C1O (stereo not given),106% [at 17.3 µM] (inactive),
C[C@H]1[C@H](C)CC[C@]2(C(=O)O[C@@H]3O[C@H](CO)[C@@H](O)[C@H](O)[C@H]3O)CC[C@]3(C(=O)O)C(=CCC4[C@@]5(C)CC[C@H](O[C@@H]6O[C@H](CO)[C@@H](O)[C@H](O)[C@H]6O)C(C)(C)C5CC[C@]43C)[C@H]12 (stereo not given in full),96% [at 9.25 µM] (inactive),
C[C@]12CCC(=O)C=C1CC[C@@H]1[C@@H]2CC[C@@]2(C)[C@H]1CC[C@]2(O)C(=O)CO,58.7% (inactive),
Cc1c(C(=O)Nc2ccc(N3C[C@@H](C)O[C@@H](C)C3)nc2)cccc1-c1ccc(OC(F)(F)F)cc1,,inactive and 7.42 µM (active)
CC1CCC23COC(=O)C2=CC(O)CC3C1(C)CCc1ccoc1 (stereo not given),107% (inactive),
CC[C@H](CC[C@@H](C)[C@H]1CC[C@H]2[C@@H]3CC=C4C[C@@H](O)CC[C@]4(C)[C@H]3CC[C@]12C)C(C)C,76.6% (inactive),
CCS(=O)(=O)N1CCC([C@@H](C)n2c(C)c(C(=O)NCc3c(OC)cc(C)[nH]c3=O)c3ccccc32)CC1,86.7% (inactive),
O=C(O)c1cn(-c2ccc(F)cc2)c2cc(N3CCNCC3)c(F)cc2c1=O,83.6% [at 17.3 µM] (inactive),
Clc1cccc(-c2nnnn2Cc2cccnc2)c1Cl,94.3% (inactive),
CCOc1cc(C(=O)N2CCC(N3CCN(C)CC3)CC2)ccc1Nc1ncc2c(n1)N(C1CCCC1)c1ccccc1C(=O)N2C,,651 nM (active) and 934 nM (active)
C=C1CC2[C@@]3(C)C=CC(=O)C(C)(C)C3=C(O)C(=O)[C@@]2(C)C2(C(=O)OC)C(=O)C(C)OC(=O)[C@@]12C (stereo not given in full),,10 µM (active)
CC(=O)N[C@@H](CC(=O)O)C(=O)N[C@@H](CCC(=O)O)C(=O)N[C@H](C(=O)N[C@@H](CC(=O)O)C(=O)Nc1ccc2c(C)cc(=O)oc2c1)C(C)C,,6.51 µM (active)
C/C=C(/C(=C/C)c1ccc(O)cc1)c1ccc(O)cc1,,14.8 µM (active)
CCCCCN(CCCOC)C(=O)C(CCC(=O)O)NC(=O)c1ccc(Cl)c(Cl)c1 (stereo not given),67.8% (inactive),
CC1=C2C(=O)C=C(CO[C@@H]3O[C@H](CO)[C@@H](O)[C@H](O)[C@H]3O)[C@@H]2[C@H]2OC(=O)[C@H](C)[C@@H]2[C@@H](O)C1,72.3% [at 17.3 µM] (inactive),
Cn1ccc2cc3c(cc21)CCN3C(=O)Nc1cccnc1,82.6% [at 17.3 µM] (inactive),
C=C[C@H]1[C@H](O[C@@H]2O[C@H](CO)[C@@H](O)[C@H](O)[C@H]2O)OC=C2C(=O)OCC[C@]21O,75.4% (inactive),
CCCN(CCC)C(=O)C1=Cc2ccc(-c3ccc(C(=O)N4CCCC4)cc3)cc2N=C(N)C1,,4.17 µM (active)
O=C(Nc1cc(C(F)(F)F)cc(C(F)(F)F)c1)c1cc(Cl)ccc1O,,517 nM (active) and 662 nM (active)
C[C@H](Oc1cc(-n2cnc3ccc(CN4CCN(C)CC4)cc32)sc1C(N)=O)c1ccccc1C(F)(F)F,,0.58 µM (active)

SMILES,"viability, % of control",Potency
CC(NC(=O)C(O)C(C)C)C(=O)NC1C(=O)N(C)CCc2ccccc21 (stereo not given),82.9% (inactive),
CC(C)(C)[C@H](NC(=O)c1ccc(N)c(Cl)c1)C(=O)N1CCC[C@H]1C(=O)N[C@H](C#N)CC(=O)O,72.1% (inactive),
CN(C)[C@@H]1C(=O)C(C(=O)NCN2CCCC2)=C(O)[C@@]2(O)C(=O)C3=C(O)c4c(O)cccc4[C@@](C)(O)C3C[C@@H]12 (stereo not given in full),82.4% (inactive),
CC1=C2CC(=O)C(C)CC/C=C(\C)CC2(O)OC1=O (stereo not given),97.5% (inactive),
Nc1ncnc2c1nc(N)n2[C@@H]1O[C@H](CO)[C@@H](O)[C@H]1O,,0.517 µM (active)
O=C1C(Cl)=C(NCCN2CCOCC2)C(=O)c2ncccc21,,2.09 µM (active)
CC1(C)O[C@@H]2C[C@H]3[C@@H]4C[C@H](F)C5=CC(=O)C=C[C@]5(C)[C@H]4[C@@H](O)C[C@]3(C)[C@]2(C(=O)CO)O1,,18.6 µM (active)
NC(=O)[C@H]1CCCCc2c1[nH]c1ccc(Cl)cc21,85.9% [at 17.3 µM] (inactive),
C[C@@H]1O[C@@H](O[C@@H]2[C@@H](O)[C@@H](O)[C@H](O[C@@H]3[C@@H](O)[C@@H](O[C@]4(CO)O[C@H](CO)[C@@H](O)[C@@H]4OC(=O)/C=C/c4ccc(O)cc4)O[C@H](CO)[C@H]3OC(=O)/C=C/c3ccc(O)cc3)O[C@H]2C)[C@H](O)[C@H](O)[C@H]1O,117% [at 9.25 µM] (inactive),
CCCCCCCCCCOCC(O)CN (stereo not given),,26.6 µM (active)
CCCOc1ccc2nc(NC(=O)OC)[nH]c2c1,,184 nM (active) and 332 nM (active)
CC(C)(C)c1cc(C(C)(C)C)c(NC(=O)c2c[nH]c3ccccc3c2=O)cc1O,,7.42 µM (active)
CCCOc1ccc(C(=O)OCCN(CC)CC)cc1N,,inactive
CC(C)COCC(CN(Cc1ccccc1)c1ccccc1)N1CCCC1 (stereo not given),,15 µM (active) and 11.8 µM (active)
COc1cc([C@H]2O[C@H](c3cc(OC)c4c(c3)OCO4)[C@H](C)[C@H]2C)cc(OC)c1OC,,0.893 µM (active)
Cc1csc2c(N[C@@H](C)CN3CCN(S(=O)(=O)c4ccc(Cl)c(Cl)c4)CC3)ncnc12,,0.231 µM (active)
C=CC(=O)Nc1cccc(Nc2nc(Nc3ccc(NC4CN(CCF)C4)cc3OC)ncc2C(F)(F)F)c1,,1.3 µM (active) and 1.48 µM (active)
NS(=O)(=O)c1ccc(NC(=S)N2CCN(C/C=C/c3ccccc3)CC2)cc1,,14.8 µM (active)
O=c1[nH]c(=O)n([C@H]2C[C@H](O)[C@@H](CO)O2)cc1I,,5.25 µM (active)
C=C1C(O[C@@H]2O[C@H](CO)[C@@H](O)[C@H](O)[C@@H]2O)CC2C(C)(C)C(O)CCC2(C)C1CC/C(C)=C\CO (stereo not given in full),86.7% [at 17.3 µM] (inactive),
